Consider 20 compounds from PubChem BioAssay.

A number with no mark means an inactive call. For some of these results: Potency and affinity values are given separately. Activity calls are given as the source filed them. Unless noted, the rule behind the calls is not given here.

Assay [1] is described as follows: antimalarial activity against Dd2 strain (AID 2302;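 active = growth inhibition above 50% at the single 2 µM test dose, taken to imply half-maximal potency below 2 µM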;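 note: 0% = DMSO untreated growth and 100% = chloroquine plus artemisinin killed control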). As to conditions: P. falciparum Dd2 in RBCs, LDH growth readout, 72 h; at 2 µM; hits give high values.
A short description of assay [2]: human hepatoma cell viability loss – ATP luminescence, cytotoxicity control for P. falciparum antimalarial project, primary screen (AID 2303;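 active = inhibition above 50%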;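 note: 0% = DMSO wells and 100% = digitonin-killed cells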). The settings on record: HepG2 viability, 24-48 h, at 10 µM, hits give high values.
For assay [3], the target named is L-lactate dehydrogenase (Plasmodium falciparum (isolate CDC / Honduras)) (UniProt Q27743). The experiment in a line: PfLDH activity inhibition – cell lysate, 3D7 strain, counter-screen for P. falciparum growth inhibition project (AID 2304).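 Note: 0% = vehicle and 100% = reference inhibitor.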 As to conditions: P. falciparum 3D7 crude extract, LDH APAD/NBT absorbance; at 2 µM; hits give high values.
L-lactate dehydrogenase (Plasmodium falciparum (isolate CDC / Honduras)), sequence (Q27743 whole entry, looked up): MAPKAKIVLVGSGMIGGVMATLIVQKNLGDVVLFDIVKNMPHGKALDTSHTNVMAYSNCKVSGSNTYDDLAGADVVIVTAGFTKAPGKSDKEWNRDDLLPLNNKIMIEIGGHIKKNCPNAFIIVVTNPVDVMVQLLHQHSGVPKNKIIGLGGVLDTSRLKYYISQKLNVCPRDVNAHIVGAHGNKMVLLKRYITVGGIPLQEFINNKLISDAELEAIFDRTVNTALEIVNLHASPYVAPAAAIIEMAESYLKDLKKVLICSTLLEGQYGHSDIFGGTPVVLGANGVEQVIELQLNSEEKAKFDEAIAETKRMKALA
Assay [4] is described as follows: inhibition of 3D7 malaria parasite growth – strain 3D7 (AID 2306).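 Note: 0% = DMSO wells and 100% = chloroquine plus artemisinin control wells.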 The settings on record: P. falciparum 3D7 erythrocytic growth, LDH absorbance, 72 h; at 2 µM; hits give high values.
In assay [5] the target is Calcium-dependent protein kinase 1 (Plasmodium falciparum (isolate 3D7)) (UniProt P62344). The experiment in a line: PfCDPK1 kinase inhibitors, biochemical, TCAMS library (AID 1159585; cut-off not given, nearly all actives have IC50 up to about 0.98 µM;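 note: inhibitors leave more ATP so luminescence rises with inhibition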). As to conditions: recombinant PfCDPK1, Kinase-Glo ATP depletion luminescence. A general note: Kinase-Glo reads ATP consumption through a luciferase reaction.
Calcium-dependent protein kinase 1 (Plasmodium falciparum (isolate 3D7)), sequence (P62344 whole entry, looked up): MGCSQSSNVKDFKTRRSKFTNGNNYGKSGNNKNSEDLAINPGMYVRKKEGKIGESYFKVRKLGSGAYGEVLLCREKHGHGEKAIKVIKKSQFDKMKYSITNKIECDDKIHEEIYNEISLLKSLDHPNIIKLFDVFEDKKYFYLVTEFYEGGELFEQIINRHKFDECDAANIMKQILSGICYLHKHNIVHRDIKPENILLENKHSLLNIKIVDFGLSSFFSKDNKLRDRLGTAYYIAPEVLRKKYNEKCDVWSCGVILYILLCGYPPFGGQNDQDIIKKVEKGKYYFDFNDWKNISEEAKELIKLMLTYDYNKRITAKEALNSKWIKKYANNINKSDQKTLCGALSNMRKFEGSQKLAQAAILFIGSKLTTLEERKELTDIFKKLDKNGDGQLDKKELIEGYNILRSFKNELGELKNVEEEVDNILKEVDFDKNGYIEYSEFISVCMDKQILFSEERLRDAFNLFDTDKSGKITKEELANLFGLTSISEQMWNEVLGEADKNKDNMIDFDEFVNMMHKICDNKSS
Assay [6] has as its target Plasmodium falciparum protein kinase 6 (PK6, PF3D7_1337100) (UniProt Q8IDW1). The assay is described as follows: PfPK6 kinase inhibitors, biochemical, TCAMS library (AID 1159586). The settings on record: recombinant PfPK6, Kinase-Glo ATP depletion luminescence.
In assay [7] the target is Protein kinase 7 (PK7), Plasmodium falciparum 3D7 (PF3D7_0213400) (UniProt Q7YTF7). The experiment in a line: inhibition of Plasmodium PK7 catalytic activity – biochemical, TCAMS antimalarial set, Kinase-Glo luminescence (AID 1159587). As to conditions: recombinant PfPK7, Kinase-Glo ATP depletion luminescence.
Protein kinase 7 (PK7), Plasmodium falciparum 3D7 (PF3D7_0213400), sequence (Q7YTF7 1-343): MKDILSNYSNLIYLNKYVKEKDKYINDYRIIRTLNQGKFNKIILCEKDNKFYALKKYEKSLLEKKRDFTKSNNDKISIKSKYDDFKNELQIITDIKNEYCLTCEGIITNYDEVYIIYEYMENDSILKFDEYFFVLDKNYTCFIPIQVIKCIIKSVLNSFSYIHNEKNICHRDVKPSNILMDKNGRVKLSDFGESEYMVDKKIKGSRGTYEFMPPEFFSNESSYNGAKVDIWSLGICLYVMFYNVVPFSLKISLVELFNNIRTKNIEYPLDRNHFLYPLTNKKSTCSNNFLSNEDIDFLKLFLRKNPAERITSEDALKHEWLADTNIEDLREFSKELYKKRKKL
Assay [8] concerns the target Calcium-dependent protein kinase 4 (Plasmodium falciparum (isolate 3D7)) (UniProt Q8IBS5). The experiment in a line: PfCDPK4 kinase inhibitors, biochemical, TCAMS library (AID 1159588; cut-off not given, nearly all actives have IC50 up to about 0.91 µM). As to conditions: recombinant PfCDPK4, Kinase-Glo ATP depletion luminescence.

Calcium-dependent protein kinase 4 (Plasmodium falciparum (isolate 3D7)), sequence (Q8IBS5 whole entry, looked up): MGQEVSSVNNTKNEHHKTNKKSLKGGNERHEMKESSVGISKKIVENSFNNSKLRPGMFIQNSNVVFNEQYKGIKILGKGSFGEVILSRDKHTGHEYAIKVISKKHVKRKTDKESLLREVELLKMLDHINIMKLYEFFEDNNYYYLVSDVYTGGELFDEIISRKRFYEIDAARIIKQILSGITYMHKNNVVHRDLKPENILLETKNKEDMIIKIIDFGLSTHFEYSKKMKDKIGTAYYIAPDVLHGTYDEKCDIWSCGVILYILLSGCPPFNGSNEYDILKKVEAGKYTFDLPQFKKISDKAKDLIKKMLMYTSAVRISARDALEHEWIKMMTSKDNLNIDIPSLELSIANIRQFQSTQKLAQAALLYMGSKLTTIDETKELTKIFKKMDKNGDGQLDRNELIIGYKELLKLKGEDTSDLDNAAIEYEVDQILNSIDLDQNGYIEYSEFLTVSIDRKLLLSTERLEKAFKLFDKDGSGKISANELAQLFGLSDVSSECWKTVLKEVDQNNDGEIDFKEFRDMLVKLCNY
Plasmodium falciparum protein kinase 6 (PK6, PF3D7_1337100), sequence (Q8IDW1 1-305): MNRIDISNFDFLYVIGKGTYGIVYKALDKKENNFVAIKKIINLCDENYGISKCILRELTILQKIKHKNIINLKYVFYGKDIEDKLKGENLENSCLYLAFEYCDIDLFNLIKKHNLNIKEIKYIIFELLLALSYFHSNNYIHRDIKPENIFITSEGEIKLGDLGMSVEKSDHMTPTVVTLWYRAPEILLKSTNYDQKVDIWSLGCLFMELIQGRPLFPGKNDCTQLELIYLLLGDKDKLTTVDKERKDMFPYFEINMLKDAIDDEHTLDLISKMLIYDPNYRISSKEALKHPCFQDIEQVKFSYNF

One may read the inhibition as the relative decrease from the control value, in per cent. Consider `CCCc1cnc2nc(N)nc(N)c2c1C`, for which the growth inhibition in assay [1] was 3%; in assay [4] it was 93% (active). Also, the figures for the inhibition in assay [2] and in assay [3] were 68% (active) and -3%, respectively. For the same compound, the result in assay [5], in assay [6], in assay [7] and in assay [8] was inactive.
As for `NC1CCN(Cc2ccc(-c3ccc(-c4nc5ccccc5[nH]4)s3)cc2)C1` (stereo not given), the figures for the growth inhibition in assay [1] and in assay [4] were 99% (active) and 101% (active), respectively. Moreover, the inhibition in assay [2] is 32%; in assay [3], -6%. Also, the outcome in assay [5], in assay [6], in assay [7] and in assay [8] was inactive.
Turning to `Cn1cnnc1Sc1ccc(CN2CCOc3ccc(C4=CCCCC4)cc3C2)o1`, the growth inhibition in assay [1] was 97% (active); in assay [4] it was 98% (active). For the same compound, the inhibition in assay [2] was 1%; in assay [3], 3%. In addition, the outcome in assay [5], in assay [6], in assay [7] and in assay [8] was inactive.
Take `Cc1cccc2[nH]c(-c3ccc(-c4cccc(NC(=O)c5cncn5C)c4)s3)nc12`: the growth inhibition in assay [1] is 16%; in assay [4], 103% (active). In addition, the inhibition is 13% in assay [2] and -5% in assay [3]. The result in assay [5], in assay [6], in assay [7] and in assay [8] was inactive.
For the compound `CC(C)N1CCC(N(Cc2ccc(-c3ccc(C(F)(F)F)cc3)cc2)C(=O)CCCn2c(CCc3cccc(F)c3F)nc(=O)c3ccccc32)CC1`, the growth inhibition in assay [1] is 60% (active); in assay [4], 89% (active). The inhibition in assay [2] is 45%; in assay [3] it was -5%. Besides, the outcome in assay [5], in assay [6], in assay [7] and in assay [8] was inactive.
As to `O=C(Nc1ccc(-c2ccc(-c3nc4ccccc4[nH]3)s2)cc1)c1ccncc1`, the growth inhibition in assay [1] is 95% (active); in assay [4], 94% (active). For the same compound, the inhibition in assay [2] was 21%; in assay [3], -5%. Moreover, the result in assay [5], in assay [6], in assay [7] and in assay [8] was inactive.
For `CS(=O)(=O)N(c1ccccc1)c1cc(C(=O)N[C@@H](Cc2ccccc2)[C@H](O)CNC2CC2)cc(N2CCCC2=O)c1`, the growth inhibition is 98% (active) in assay [1] and 100% (active) in assay [4]. Also, the inhibition in assay [2] was 1%; in assay [3], 4%. Further, the outcome in assay [5], in assay [6], in assay [7] and in assay [8] was inactive.
For the compound `O=C(NCCCN(Cc1ccc(F)cc1)c1ccccn1)C(c1cc2ccccc2o1)N1CCN(C(c2ccccc2)c2ccccc2)CC1` (stereo not given), the growth inhibition in assay [1] was 53% (active); in assay [4], 97% (active). In addition, the inhibition in assay [2] was 14%; in assay [3], 1%. Also, the outcome in assay [5], in assay [6], in assay [7] and in assay [8] was inactive.
`COc1ccc(NC(=O)C=Cc2ccc(Oc3ccccc3Cl)c([N+](=O)[O-])c2)cc1OCCN(C(C)C)C(C)C`: the growth inhibition in assay [1] was 97% (active); in assay [4] it was 99% (active). Also, the inhibition in assay [2] is 31%; in assay [3] it was 2%. The result in assay [5], in assay [6], in assay [7] and in assay [8] was inactive.
Take `CCc1c(CCNCCCCCCNCCc2ccc(OC)c(OC)c2CC)ccc(OC)c1OC`: the figures for the growth inhibition in assay [1] and in assay [4] were 1% and 100% (active), respectively. Moreover, the inhibition is 58% (active) in assay [2] and 0% in assay [3]. For the same compound, the result in assay [5], in assay [6], in assay [7] and in assay [8] was inactive.
As for `COc1ccc(NC(=O)/C=C/c2ccccc2Cl)cc1OCCN1CCC(N2CCCC2)CC1`, the growth inhibition in assay [1] is 23%; in assay [4], 102% (active). The results for the inhibition in assay [2] and in assay [3] were 22% and -1%, respectively. Further, the outcome in assay [5], in assay [6], in assay [7] and in assay [8] was inactive.
For `CN(C)Cc1ccc(-c2cc3ncnc(Nc4ccc(OCc5cccc(F)c5)c(Cl)c4)c3s2)[nH]1`, the growth inhibition in assay [1] is 87% (active); in assay [4], 99% (active). The values for the inhibition in assay [2] and in assay [3] were 53% (active) and 6%, respectively. In addition, the outcome in assay [5], in assay [6], in assay [7] and in assay [8] was inactive.
On to `COc1ccc2nccc([C@@H](O)CN3CCC(NC(=O)C(=Cc4ccc(Cl)cc4Cl)c4ccc(-c5ccccc5)cc4)CC3)c2c1`, for which the growth inhibition in assay [1] was 98% (active); in assay [4], 100% (active). For the same compound, the inhibition in assay [2] was 1%; in assay [3], -2%. The result in assay [5], in assay [6], in assay [7] and in assay [8] was inactive.
Regarding `COc1ccccc1NC(=O)Nc1ccc(-c2ccc(-c3nc4ccc(C(F)(F)F)cc4[nH]3)cc2)cc1`, the growth inhibition in assay [1] was 61% (active); in assay [4], 101% (active). In addition, the inhibition in assay [2] was 52% (active); in assay [3], 3%. Moreover, the outcome in assay [5], in assay [6], in assay [7] and in assay [8] was inactive.
Turning to `Cn1c(Sc2ncnc3sccc23)nc2ccccc21`, the growth inhibition in assay [1] and in assay [4] was 100% (active) each time. The inhibition in assay [2] is -12%; in assay [3], 5%. Also, the outcome in assay [5], in assay [6], in assay [7] and in assay [8] was inactive.
On to `COc1ccc(NC(=O)[C@H](Cc2ccccc2)Nc2cc(C)nc(NCCOc3ccccc3)n2)cc1`, for which the growth inhibition was 25% in assay [1] and 98% (active) in assay [4]. Moreover, the results for the inhibition in assay [2] and in assay [3] were 11% and 3%, respectively. Further, the outcome in assay [5], in assay [6], in assay [7] and in assay [8] was inactive.
Regarding `CO/C(=C\C=C\c1cc2cc(Cl)c(Cl)cc2[nH]1)C(=O)NCCCN1CCN(c2ccc(OC)cc2)CC1`, the growth inhibition in assay [1] was 44%; in assay [4] it was 99% (active). Also, the inhibition was 40% in assay [2] and -7% in assay [3]. For the same compound, the result in assay [5], in assay [6], in assay [7] and in assay [8] was inactive.
As to `O=C(Nc1ccc(S(=O)(=O)N2CCCCC2)cc1)c1cc(-c2cc(Cl)ccc2O)n[nH]1`, the growth inhibition in assay [1] is 87% (active); in assay [4] it was 97% (active). In addition, the inhibition in assay [2] is 36%; in assay [3], 0%. Further, the outcome in assay [5], in assay [6], in assay [7] and in assay [8] was inactive.
As for `Cc1cc(OCCCN2CCCCC2C)ccc1NC(=O)COc1ccc(Cl)cc1C(=O)c1cc(Cl)cc(C#N)c1` (stereo not given), the values for the growth inhibition in assay [1] and in assay [4] were 14% and 91% (active), respectively. The inhibition is 23% in assay [2] and -2% in assay [3]. Also, the result in assay [5], in assay [6], in assay [7] and in assay [8] was inactive.
Consider `COC(=O)c1cccc(CNCc2ccc(-c3cccc(-c4nc5ccccc5[nH]4)c3)cc2)c1`, for which the values for the growth inhibition in assay [1] and in assay [4] were 46% and 101% (active), respectively. The values for the inhibition in assay [2] and in assay [3] were 5% and -3%, respectively. The outcome in assay [5], in assay [6], in assay [7] and in assay [8] was inactive.
